Experimental data from PubChem BioAssay (NCATS).
A number with no mark means an inactive call. Results filed as inconclusive are left out. Entries that show only a call come without a potency. The source made the active and inactive calls. Unless noted, the call rests on the fitted dose curve; in most records, active means well fitted curve in the direction sought with a large enough effect; inconclusive means small, poorly fitted or top-dose-only effect, or another doubt; inactive means no such curve, though single readings can be large; an effect the other way counts as inactive or inconclusive.

Columns and labels:
[1] = Validation of Assay for Modulators of Lamin A Splicing (AID 1459; active means well fitted curve in the direction sought with a large enough effect in the signal ratio; the % refers to the signal ratio;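 further: cells exposed to compound for two days before reading; ratio rise marks activators and ratio drop marks inhibitors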)
Method in brief: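 S3 HeLa cells stably expressing a lamin A-EGFP splicing minigene and DsRed2 were seeded at 600 cells/well in Opti-MEM with 2% FBS, pin-dosed, and incubated 48 hrs at 37 °C, 5% CO2. Laser-scanning cytometry (488 nm) gave GFP/RFP total intensity ratio.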

[2] = target: DNA repair nuclease/redox regulator APEX1 (Homo sapiens) (UniProt P27695); assay: qHTS Validation Assay for Inhibitors of the Human Apurinic/apyrimidinic Endonuclease 1 (APE1) (AID 1705;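 further: TAMRA fluorescence gain over two minutes as APE1 cuts a quenched THF abasic duplex; series mostly up to about 57 µM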)
Sequence of DNA repair nuclease/redox regulator APEX1 (Homo sapiens) (P27695 whole entry, looked up): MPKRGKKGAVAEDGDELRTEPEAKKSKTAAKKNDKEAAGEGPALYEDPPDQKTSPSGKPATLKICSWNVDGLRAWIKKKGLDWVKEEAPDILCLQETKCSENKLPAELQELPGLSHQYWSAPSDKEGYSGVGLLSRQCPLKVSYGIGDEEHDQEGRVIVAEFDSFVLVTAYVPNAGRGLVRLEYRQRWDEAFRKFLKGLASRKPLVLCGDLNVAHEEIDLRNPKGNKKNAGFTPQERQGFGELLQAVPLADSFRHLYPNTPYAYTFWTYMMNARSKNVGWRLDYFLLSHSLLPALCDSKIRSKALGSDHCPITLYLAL
Method in brief: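 Human APE1 was preincubated with compound for 15 min at room temperature, then 50 nM (final) THF-abasic double-stranded DNA substrate bearing 5'-TAMRA and 3'-BHQ-2 was added. Incision-driven fluorescence rise (ex 525/em 598 nm) was read kinetically.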

[3] = Counterscreen for APE1 Inhibitors: Fluorescent Dye Displacement Validation Assay (AID 1707)
Method in brief: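 Thiazole Orange (250 nM) bound to 50 nM TAMRA-labelled dsDNA with tetrahydrofuran abasic site; displacement by DNA-binding compounds lowers fluorescence. Buffer 50 mM Tris-HCl pH 7.5, 50 mM NaCl, 2 mM MgCl2, 0.01% Tween-20; endpoint read at 480/540 nm.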

[4] = qHTS for differential inhibitors of proliferation of Plasmodium falciparum line 3D7 (AID 1876); further: potency means the concentration at half of the fitted maximal effect
[5] = qHTS for differential inhibitors of proliferation of Plasmodium falciparum line Dd2 (AID 1882); details: Potency: Plasmodium falciparum Dd2 proliferation inhibition; further: nearly all actives have a fitted effect of over 65% in size; further: potency means the concentration at half of the fitted maximal effect
Method in brief: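 SYBR Green I DNA fluorescence read-out, ex 485/em 535 nm. Signals were normalized to 0.29 uM artemisinin and DMSO wells, then corrected using vehicle-only plates flanking each stack. Parasite growth ran 72 h in erythrocytes before lysis.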

[6] = target: Ferritin light chain (Equus caballus) (UniProt P02791); assay: qHTS Validation Assay for Identification of Novel General Anesthetics (AID 2323); further: series mostly up to about 77 µM
Sequence of Ferritin light chain (Equus caballus) (P02791 2-175 limits assumed): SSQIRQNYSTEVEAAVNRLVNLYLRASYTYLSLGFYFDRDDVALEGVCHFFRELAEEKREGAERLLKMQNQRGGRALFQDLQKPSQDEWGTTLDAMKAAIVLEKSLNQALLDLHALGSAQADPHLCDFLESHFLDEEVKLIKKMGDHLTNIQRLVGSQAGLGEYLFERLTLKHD
Method in brief: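 Competitive displacement of profluorescent 1-aminoanthracene (1-AMA, 50% saturated solution in PBS) from 10 uM horse-spleen apoferritin. Compounds incubated 10 min at room temperature; fluorescence read at 380 nm excitation/535 nm emission, normalized to free 1-AMA and complex, fitted with four-parameter Hill equation.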

[7] = target: ATP-dependent DNA helicase Q1 (Homo sapiens) (UniProt P46063); assay: qHTS Validation Assay for Inhibitors of RecQ-Like Dna Helicase 1 (RECQ1) (AID 2353)
Sequence of ATP-dependent DNA helicase Q1 (Homo sapiens) (P46063 whole entry, looked up): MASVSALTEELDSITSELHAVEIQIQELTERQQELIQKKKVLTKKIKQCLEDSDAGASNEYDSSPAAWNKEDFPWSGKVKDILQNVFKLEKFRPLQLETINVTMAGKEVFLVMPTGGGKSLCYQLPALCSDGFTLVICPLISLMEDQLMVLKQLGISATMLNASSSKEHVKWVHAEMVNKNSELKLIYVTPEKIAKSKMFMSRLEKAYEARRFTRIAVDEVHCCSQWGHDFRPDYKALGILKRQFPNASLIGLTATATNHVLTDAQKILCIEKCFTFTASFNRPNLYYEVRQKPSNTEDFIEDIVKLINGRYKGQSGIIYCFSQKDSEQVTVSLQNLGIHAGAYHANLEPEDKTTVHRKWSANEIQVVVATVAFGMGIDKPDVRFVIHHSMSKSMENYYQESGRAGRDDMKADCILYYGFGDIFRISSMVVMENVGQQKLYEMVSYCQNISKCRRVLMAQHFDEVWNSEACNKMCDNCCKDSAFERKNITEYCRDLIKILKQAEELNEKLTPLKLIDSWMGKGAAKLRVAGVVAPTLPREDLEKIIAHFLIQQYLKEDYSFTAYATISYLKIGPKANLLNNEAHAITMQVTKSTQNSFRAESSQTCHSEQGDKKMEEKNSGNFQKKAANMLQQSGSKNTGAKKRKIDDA
Method in brief: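 50 nM RECQ1T1 preincubated 15 min with compound in Tris pH 8.0 buffer with MgCl2, DTT, Tween-20 and 2.5 ug/ml poly(dI-dC); started with 200 nM TAMRA/BHQ-2 forked duplex and 2 mM ATP. Unwinding read as fluorescence (525/598 nm), two reads 2 h apart.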

[8] = Validation screen for small molecules that induce DNA re-replication in MCF 10A normal breast cells (AID 463097); further: nearly all actives have a fitted effect of over 60% in size
Method in brief: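 Readout: Hoechst nuclear fluorescence intensity, 405 ex / 500-530 em, by scanning plate imager; re-replication scored as increase in nuclei with elevated DNA content. Cells exposed to compound 48 hr, 37 C, 5% CO2 beforehand.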

[9] = target: M-phase phosphoprotein 8 (Homo sapiens) (UniProt Q99549); assay: qHTS Validation Assay for Inhibitors for MPP8 Chromodomain Interactions with Methylated Histone Tails (AID 488949);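 further: AlphaScreen signal from MPP8 chromodomain bound to biotinylated H3K9me3 peptide; top concentration of the series differs between compounds; nearly all actives have a fitted effect of over 55% in size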
Method in brief: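 MPP8 (50 nM) was preincubated with biotinylated H3(1-18)K9me3 peptide (50 nM) in PBS pH 7.4, 0.01% Tween-20 for 30 min at room temperature, then with compounds for 30 min; binding was detected by AlphaScreen.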

[10] = target: Transient receptor potential cation channel subfamily V member 1 (Homo sapiens) (UniProt Q8NER1); assay: HTS Assay for Compounds that Act as Enhancers of the Vanilloid Receptor 1 (AID 488979)
Sequence of Transient receptor potential cation channel subfamily V member 1 (Homo sapiens) (Q8NER1 whole entry, looked up): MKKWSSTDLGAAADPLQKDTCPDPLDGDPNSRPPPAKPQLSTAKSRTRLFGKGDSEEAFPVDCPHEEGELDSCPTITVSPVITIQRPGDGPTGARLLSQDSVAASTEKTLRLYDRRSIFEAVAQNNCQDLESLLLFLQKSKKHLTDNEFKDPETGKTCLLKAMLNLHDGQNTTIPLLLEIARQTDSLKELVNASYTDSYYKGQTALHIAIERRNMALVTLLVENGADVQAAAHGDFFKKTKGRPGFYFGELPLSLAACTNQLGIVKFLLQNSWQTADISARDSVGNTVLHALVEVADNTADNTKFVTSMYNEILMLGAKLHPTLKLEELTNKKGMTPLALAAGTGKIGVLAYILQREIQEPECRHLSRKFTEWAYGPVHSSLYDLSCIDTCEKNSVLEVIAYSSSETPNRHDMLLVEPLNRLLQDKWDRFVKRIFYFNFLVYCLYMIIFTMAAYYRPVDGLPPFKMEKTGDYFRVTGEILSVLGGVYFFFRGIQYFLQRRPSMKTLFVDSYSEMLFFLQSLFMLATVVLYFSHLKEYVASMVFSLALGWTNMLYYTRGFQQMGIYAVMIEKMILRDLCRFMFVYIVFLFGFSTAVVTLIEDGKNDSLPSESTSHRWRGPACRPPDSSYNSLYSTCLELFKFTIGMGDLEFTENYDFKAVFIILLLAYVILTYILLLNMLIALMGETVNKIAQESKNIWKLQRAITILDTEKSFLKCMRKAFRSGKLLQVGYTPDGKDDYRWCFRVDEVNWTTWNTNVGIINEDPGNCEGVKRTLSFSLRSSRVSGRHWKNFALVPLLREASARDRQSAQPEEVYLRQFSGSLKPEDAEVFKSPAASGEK
Method in brief: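 TRPV1 cells loaded with Fluo-8 calcium dye; compound added and Ca2+ signal (ex 480/em 520 nm) followed 3 min, then capsaicin at EC20 added and read 2 more min to detect enhancement.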

[11] = target: Thyrotropin receptor (Homo sapiens) (UniProt P16473); assay: qHTS Assay for Antagonists of the Thyroid Stimulating Hormone Receptor (AID 488980); further: series mostly up to about 58 µM
Sequence of Thyrotropin receptor (Homo sapiens) (P16473 whole entry, looked up): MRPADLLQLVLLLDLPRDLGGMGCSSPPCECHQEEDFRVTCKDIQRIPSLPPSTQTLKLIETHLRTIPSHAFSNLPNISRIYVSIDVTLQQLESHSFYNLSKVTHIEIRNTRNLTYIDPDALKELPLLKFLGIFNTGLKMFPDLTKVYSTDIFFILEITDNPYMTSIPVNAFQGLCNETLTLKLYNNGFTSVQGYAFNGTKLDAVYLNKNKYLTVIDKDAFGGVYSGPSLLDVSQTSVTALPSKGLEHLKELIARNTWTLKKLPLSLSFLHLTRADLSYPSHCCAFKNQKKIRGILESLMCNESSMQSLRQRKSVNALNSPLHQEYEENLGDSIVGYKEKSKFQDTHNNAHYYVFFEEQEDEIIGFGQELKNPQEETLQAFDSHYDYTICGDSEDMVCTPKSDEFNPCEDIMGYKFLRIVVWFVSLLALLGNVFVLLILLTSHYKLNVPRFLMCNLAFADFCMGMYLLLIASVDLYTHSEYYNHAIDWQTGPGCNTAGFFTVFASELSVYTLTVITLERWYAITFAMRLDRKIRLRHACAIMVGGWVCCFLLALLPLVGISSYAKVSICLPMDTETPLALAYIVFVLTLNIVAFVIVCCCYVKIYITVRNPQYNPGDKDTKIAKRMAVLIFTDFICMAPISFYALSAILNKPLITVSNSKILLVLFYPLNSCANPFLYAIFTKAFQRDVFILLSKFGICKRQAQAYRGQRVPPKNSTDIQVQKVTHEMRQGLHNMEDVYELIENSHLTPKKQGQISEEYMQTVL
Method in brief: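 HEK293 cells transfected with human TSHR, suspended in HEPES-buffered HBSS with 70 uM RO 20-1724, were treated with compounds plus TSH at EC80 (4 nM final). cAMP was measured by competitive HTRF (cryptate anti-cAMP antibody, cAMP-d2 acceptor).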

[12] = target: Thyrotropin-releasing hormone receptor (Homo sapiens) (UniProt P34981); assay: qHTS for Small Molecule Agonists and Allosteric Enhancers of Human TRH Receptor: Validation Screen for Agonists (AID 493127;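 active means calcium activation more than 3 SD above the typical response in the agonist read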;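 further: intracellular calcium rise by fluo-8 fluorescence before TRH EC20 addition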); details: TRH receptor agonist cell assay; at 2 µM; hits give high values
Sequence of Thyrotropin-releasing hormone receptor (Homo sapiens) (P34981 whole entry, looked up): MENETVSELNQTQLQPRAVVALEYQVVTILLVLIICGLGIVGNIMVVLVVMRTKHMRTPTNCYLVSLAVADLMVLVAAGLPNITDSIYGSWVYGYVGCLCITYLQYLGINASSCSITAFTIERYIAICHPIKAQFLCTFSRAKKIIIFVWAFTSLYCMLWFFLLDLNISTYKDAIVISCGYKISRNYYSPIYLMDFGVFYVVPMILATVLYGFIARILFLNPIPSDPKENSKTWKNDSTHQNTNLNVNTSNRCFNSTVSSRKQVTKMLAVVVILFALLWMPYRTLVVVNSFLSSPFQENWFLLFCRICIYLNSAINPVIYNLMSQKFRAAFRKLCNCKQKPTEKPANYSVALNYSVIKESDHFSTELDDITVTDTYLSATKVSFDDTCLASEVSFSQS
Method in brief: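 TRHR-expressing cells were plated overnight in serum-containing medium, then loaded with fluo-8 calcium dye at room temperature for 30 min–1.5 h. After a 10 s baseline, compound was pin-transferred and calcium fluorescence (ex 480/em 530) read kinetically for agonist response.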

[13] = target: Galactokinase (Homo sapiens) (UniProt P51570); assay: qHTS Validation Assay for Inhibitors of Human Galactokinase (GALK) (AID 493189)
Sequence of Galactokinase (Homo sapiens) (P51570 whole entry, looked up): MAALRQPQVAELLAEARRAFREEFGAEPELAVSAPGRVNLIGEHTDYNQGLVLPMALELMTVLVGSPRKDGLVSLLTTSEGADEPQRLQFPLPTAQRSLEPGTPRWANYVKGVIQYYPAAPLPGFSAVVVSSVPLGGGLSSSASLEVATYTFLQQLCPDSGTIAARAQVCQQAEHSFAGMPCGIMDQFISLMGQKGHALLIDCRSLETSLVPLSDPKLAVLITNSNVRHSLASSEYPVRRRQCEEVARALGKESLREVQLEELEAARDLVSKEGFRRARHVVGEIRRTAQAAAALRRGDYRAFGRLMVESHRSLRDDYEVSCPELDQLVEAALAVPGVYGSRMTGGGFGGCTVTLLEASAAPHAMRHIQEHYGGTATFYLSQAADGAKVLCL
Method in brief: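 GALK (5 nM) with 35 uM ATP and 100 uM galactose in HEPES pH8.0, MgCl2, NaCl, DTT, BSA; 1 h at room temperature. Residual ATP read by Kinase-Glo Plus luminescence after 10 min.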

[14] = target: Voltage-gated inwardly rectifying potassium channel KCNH2 (Homo sapiens) (UniProt Q12809); assay: qHTS Assay for Small Molecule Inhibitors of the Human hERG Channel Activity (AID 588834);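 further: lower thallium flux fluorescence means stronger hERG block; nearly all actives have a fitted effect of over 50% in size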; further: potency means the concentration at half of the fitted maximal effect
Sequence of Voltage-gated inwardly rectifying potassium channel KCNH2 (Homo sapiens) (Q12809 whole entry, looked up): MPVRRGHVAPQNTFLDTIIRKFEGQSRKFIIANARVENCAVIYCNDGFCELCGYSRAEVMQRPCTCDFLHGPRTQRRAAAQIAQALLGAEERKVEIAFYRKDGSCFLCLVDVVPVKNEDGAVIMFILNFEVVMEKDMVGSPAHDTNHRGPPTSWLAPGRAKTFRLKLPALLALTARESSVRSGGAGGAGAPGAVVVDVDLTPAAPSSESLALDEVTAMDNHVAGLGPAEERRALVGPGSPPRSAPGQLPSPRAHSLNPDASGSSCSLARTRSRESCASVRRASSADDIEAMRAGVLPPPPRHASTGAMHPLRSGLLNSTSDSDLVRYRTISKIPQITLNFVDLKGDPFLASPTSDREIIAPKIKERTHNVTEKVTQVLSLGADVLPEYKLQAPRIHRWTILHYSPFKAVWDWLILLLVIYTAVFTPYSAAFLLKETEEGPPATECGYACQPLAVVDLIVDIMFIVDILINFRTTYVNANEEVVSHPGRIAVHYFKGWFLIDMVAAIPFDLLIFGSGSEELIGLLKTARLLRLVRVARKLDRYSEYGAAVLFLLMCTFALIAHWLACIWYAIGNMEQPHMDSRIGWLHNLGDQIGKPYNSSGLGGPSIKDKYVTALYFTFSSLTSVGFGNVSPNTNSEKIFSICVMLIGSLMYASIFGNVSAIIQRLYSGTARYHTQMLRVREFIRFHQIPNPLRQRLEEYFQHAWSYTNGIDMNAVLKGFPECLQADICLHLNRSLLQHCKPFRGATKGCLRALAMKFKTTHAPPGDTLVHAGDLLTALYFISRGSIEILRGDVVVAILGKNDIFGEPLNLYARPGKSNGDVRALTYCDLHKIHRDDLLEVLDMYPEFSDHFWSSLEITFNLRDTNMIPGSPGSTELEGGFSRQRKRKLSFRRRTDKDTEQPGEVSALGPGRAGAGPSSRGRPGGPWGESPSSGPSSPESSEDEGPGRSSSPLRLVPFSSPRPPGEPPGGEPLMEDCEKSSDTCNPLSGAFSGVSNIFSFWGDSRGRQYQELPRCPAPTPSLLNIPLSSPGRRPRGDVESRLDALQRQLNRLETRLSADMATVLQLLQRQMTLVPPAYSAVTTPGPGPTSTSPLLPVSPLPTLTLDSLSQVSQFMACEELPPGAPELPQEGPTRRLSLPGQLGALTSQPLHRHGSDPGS
Method in brief: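 U2OS cells transduced with hERG via BacMam (MOI ~100), plated 2000/well, loaded with FluxOR thallium dye, compound ~10 min, then stimulation buffer; fluorescence decrease read kinetically; AC50 from Hill fits.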

[15] = Quantitative high throughput screen for delayed death inhibitors of the malarial parasite plastid, 96 hour incubation (AID 488745); further: nearly all actives have a fitted effect of over 70% in size; further: potency means the concentration at half of the fitted maximal effect
Method in brief: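 P. falciparum carrying an integrated firefly luciferase reporter, grown in erythrocytes (2% hematocrit, 0.1% parasitemia final) in RPMI 1640/0.5% Albumax, was exposed to compound for 96 h (two generations) at 37 C, 5% CO2. Luminescence decrease indicated growth inhibition.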

[16] = Quantitative high throughput screen for delayed death inhibitors of the malarial parasite plastid, 48 hour incubation (AID 488752); further: nearly all actives have a fitted effect of over 65% in size; further: potency means the concentration at half of the fitted maximal effect
Method in brief: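 Erythrocytes infected with P. falciparum carrying an integrated firefly luciferase reporter (2% hematocrit, 0.1% parasitemia final) were exposed to compounds in RPMI 1640/0.5% Albumax for 48 h at 37 C, 5% CO2. Growth inhibition was scored as reduced luminescence.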

[17] = target: Endonuclease 4 (Escherichia coli (strain K12)) (UniProt P0A6C1); assay: Counterscreen for APE1 Inhibitors: qHTS Validation Assay for Inhibitors of Endonuclease IV (AID 1708)
Method in brief: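 Cleavage of a quenched abasic-site DNA duplex (50 nM, 5'-TAMRA, 3'-BHQ-2) by 2 nM enzyme is followed as fluorescence increase. Compounds are preincubated with enzyme 15 min at room temperature before substrate addition.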

SMILES | outcome [1] | Potency [2] | Potency [3] | Potency [4] | Potency [5] | outcome [6] | Potency [7] | outcome [8] | Potency [9] | outcome [10] | outcome [11] | activation [12] [%] | outcome [13] | Potency [14] | Potency [15] | Potency [16] | outcome [17]
CN1CCc2cc(Cl)c(O)cc2C(c2ccccc2)C1 (stereo unspecified) | inactive | inactive | inactive | 11.2 µM (active) | 8.91 µM (active) | inactive | inactive | inactive | inactive | inactive | inactive | 1.12 | inactive | 10 µM (active) |  |  | 
C[C@]12C=CC(=O)C=C1CCC1C2=CC[C@]2(C)[C@@H](C(=O)CN3CCN(c4cc(N5CCCC5)nc(N5CCCC5)n4)CC3)CC[C@@H]12 (stereo partly specified) | inactive | inactive |  |  |  |  | inactive |  |  |  | inactive | 1.5 | inactive | inactive | 13.1 µM (active) | 13.1 µM (active) | 
Nc1ncnc2c1nc(Sc1ccc(Cl)cc1)n2[C@H]1O[C@@H]2COP(=O)(O)O[C@H]2[C@@H]1O | inactive | inactive | inactive |  |  | inactive | inactive | inactive | inactive | inactive | inactive | 1.31 | inactive | inactive | inactive | inactive | inactive
CCCC(=O)NCCc1c2n(c3ccc(OC)cc13)Cc1ccccc1-2 | inactive |  | inactive |  | inactive | inactive | inactive | inactive | inactive | inactive | inactive | -7.06 | inactive | inactive | inactive |  | inactive
OC[C@H]1O[C@@H](n2cnc3c(NC4CCCC4)ncnc32)[C@H](O)[C@H]1O | inactive | inactive | inactive | inactive | inactive | inactive | inactive | inactive | inactive | inactive | inactive | -0.438 | inactive | inactive | inactive | inactive | inactive
CCn1c(=O)c2[nH]c(-c3ccccc3)nc2n(CC)c1=O | inactive | inactive | inactive | inactive | inactive |  | inactive | inactive | inactive | inactive | inactive | 0.688 | inactive |  |  | inactive | inactive
CC(C)C[C@H]1C(=O)N2CCCC2[C@]2(O)O[C@](NC(=O)[C@@H]3C=C4c5cccc6[nH]c(Br)c(c56)C[C@H]4N(C)C3)(C(C)C)C(=O)N12 (stereo partly specified) | inactive | inactive | inactive |  |  | inactive | inactive |  | inactive | inactive | inactive | 0.625 | inactive | inactive | 9.28 µM (active) | 8.28 µM (active) | 
Nc1ncnc2c1ncn2[C@@H]1O[C@H](C(=O)NC2CC2)[C@H](O)[C@H]1O | inactive | inactive | inactive | inactive | inactive | inactive | inactive | inactive | inactive | inactive | inactive | 1.12 | inactive | inactive | inactive | inactive | inactive
Nc1nc2c(nc(Br)n2C2O[C@H]3COP(=O)(O)O[C@@H]3C2O)c(=O)[nH]1 (stereo partly specified) | inactive | inactive | inactive | 10 µM (active) | 7.94 µM (active) | inactive | inactive | inactive | inactive | inactive | inactive | 0.812 | inactive |  |  | 10.4 µM (active) | inactive
CNCC[C@@H](Oc1ccc(C(F)(F)F)cc1)c1ccccc1 | inactive |  | inactive |  |  |  | inactive |  | inactive |  | inactive | 18.7 | inactive |  |  |  | inactive
